Broadly, the AC50 is the concentration at which the activity in the assay is half-maximal.

Calls of active or inactive are those of the source. The calls were made as follows: active = hit-call score of the fitted dose curve at least 0.9, where 1 is the maximum; inactive = score below 0.9.

Details in all cases: primary human HUVEC with PBMC; actives raise or lower the signal
Read-out in test [1]: Macrophage colony-stimulating factor (MCSF), CSF1 (gene 1435)
Description: BSK_LPS_MCSF: BioMAP Diversity Plus: LPS Assay for Macrophage colony-stimulating factor (MCSF) Biomarker Activity (AID 2283083). The essentials:
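Compound is added to a human vascular primary co-culture of umbilical vein endothelium and blood mononuclear cells. After 24 h, M-CSF is quantified by ELISA. Signal changes are fitted in both directions against DMSO.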

Read-out in test [2]: Tissue Factor, F3 (gene 2152)
The test can be described thus: BSK_LPS_TissueFactor: BioMAP Diversity Plus: LPS Assay for Tissue Factor Biomarker Activity (AID 2283084). The essentials: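 In this co-culture system of umbilical vein endothelium with PBMC, stimulated with LPS, cell-surface CD142 is detected by ELISA at 24 h. Endpoint values derive from bidirectional fitting, DMSO serving as baseline.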

Read-out in test [3]: Tumor necrosis factor (Homo sapiens) (UniProt P01375)
Description: BSK_LPS_TNFa: BioMAP Diversity Plus: LPS Assay for Tumour Necrosis Factor alpha (TNFa) Biomarker Activity (AID 2283085).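 As to AC50: TNFa protein level quantified by ELISA in the co-culture.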 A digest of the protocol: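 Cells (umbilical vein endothelium plus peripheral blood mononuclear cells) were dosed with chemical, incubated 24 h, then TNFa was quantified by ELISA; values derive from bidirectional fitting with DMSO as baseline.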

Read-out in test [4]: Vascular cell adhesion molecule 1 (VCAM1), VCAM1 (gene 7412)
The test can be described thus: BSK_LPS_VCAM1: BioMAP Diversity Plus: LPS Assay for Vascular cell adhesion molecule 1 (VCAM1) Biomarker Activity (AID 2283086). The essentials: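 Cells are dosed in an LPS-stimulated endothelial/mononuclear co-culture and, after 24 h, VCAM-1 is quantified by ELISA. Activity in either direction is fitted relative to the DMSO negative control.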

Read-out in another test: CD38, CD38 (gene 952)
The test can be described thus: BSK_SAg_CD38: BioMAP Diversity Plus: SAg Assay for CD38 Biomarker Activity (AID 2283087). The essentials: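 CD38 quantified by ELISA (fluorescence) in a superantigen-activated endothelial cell–PBMC co-culture at 24 h post-dose. Activity fitted in both directions relative to DMSO; parallel SRB and Alamar Blue cytotoxicity read-outs.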

Read-out in the next test: CD40, CD40 (gene 958)
The test can be described thus: BSK_SAg_CD40: BioMAP Diversity Plus: SAg Assay for CD40 Biomarker Activity (AID 2283088). The essentials:
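Fluorescence ELISA read-out of CD40 from umbilical vein endothelium plus peripheral blood mononuclear cells, sampled 24 h after dosing. Values come from bidirectional curve fitting with DMSO as baseline.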

Read-out in another test: CD69, CD69 (gene 969)
The test can be described thus: BSK_SAg_CD69: BioMAP Diversity Plus: SAg Assay for CD69 Biomarker Activity (AID 2283089).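 As to AC50: cell surface CD69 protein quantified by ELISA with fluorescence detection.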 A digest of the protocol:
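Primary human vascular co-culture (umbilical vein endothelium with peripheral blood mononuclear cells) exposed to test chemical for 24 h. CD69 levels quantified by fluorescence ELISA; DMSO served as negative control for bidirectional fitting.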

Read-out in test [5]: Monocyte Chemoattractant Protein-1 (MCP1), CCL2 (gene 6347)
The test can be described thus: BSK_SAg_MCP1: BioMAP Diversity Plus: SAg Assay for Monocyte Chemoattractant Protein-1 (MCP1) Biomarker Activity (AID 2283090). The essentials: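 Values derive from bidirectional fitting of ELISA-measured MCP1 against DMSO controls. Readings were taken 24 h after dosing human vascular endothelial cells co-cultured with peripheral blood mononuclear cells under superantigen stimulation.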

Read-out in test [6]: E-selectin (Homo sapiens) (UniProt P16581)
The test can be described thus: BSK_SAg_Eselectin: BioMAP Diversity Plus: SAg Assay for Eselectin Biomarker Activity (AID 2283091). The essentials:
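Primary human endothelial cells and peripheral blood mononuclear cells were co-cultured and exposed to chemical for 24 hours. E-selectin levels were then quantified by ELISA, with bidirectional curve fitting normalised to DMSO controls.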

Read-out in test [7]: Monokine induced gamma interferon (MIG), CXCL9 (gene 4283)
The test can be described thus: BSK_SAg_MIG: BioMAP Diversity Plus: SAg Assay for Monokine induced gamma interferon (MIG) Biomarker Activity (AID 2283092). The essentials: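 Endothelial cells and PBMC were co-cultured, exposed to test chemicals, and sampled 24 h later. MIG was measured by ELISA, and responses were fitted in both directions relative to DMSO.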

Chain of Tumor necrosis factor (Homo sapiens) (P01375 whole entry, looked up): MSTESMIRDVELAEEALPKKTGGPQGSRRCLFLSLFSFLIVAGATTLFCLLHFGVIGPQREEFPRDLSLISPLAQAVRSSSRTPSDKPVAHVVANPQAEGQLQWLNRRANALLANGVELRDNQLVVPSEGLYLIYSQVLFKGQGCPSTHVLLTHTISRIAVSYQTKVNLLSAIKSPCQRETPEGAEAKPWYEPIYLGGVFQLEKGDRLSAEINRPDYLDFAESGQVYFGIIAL
Chain of E-selectin (Homo sapiens) (P16581 whole entry, looked up): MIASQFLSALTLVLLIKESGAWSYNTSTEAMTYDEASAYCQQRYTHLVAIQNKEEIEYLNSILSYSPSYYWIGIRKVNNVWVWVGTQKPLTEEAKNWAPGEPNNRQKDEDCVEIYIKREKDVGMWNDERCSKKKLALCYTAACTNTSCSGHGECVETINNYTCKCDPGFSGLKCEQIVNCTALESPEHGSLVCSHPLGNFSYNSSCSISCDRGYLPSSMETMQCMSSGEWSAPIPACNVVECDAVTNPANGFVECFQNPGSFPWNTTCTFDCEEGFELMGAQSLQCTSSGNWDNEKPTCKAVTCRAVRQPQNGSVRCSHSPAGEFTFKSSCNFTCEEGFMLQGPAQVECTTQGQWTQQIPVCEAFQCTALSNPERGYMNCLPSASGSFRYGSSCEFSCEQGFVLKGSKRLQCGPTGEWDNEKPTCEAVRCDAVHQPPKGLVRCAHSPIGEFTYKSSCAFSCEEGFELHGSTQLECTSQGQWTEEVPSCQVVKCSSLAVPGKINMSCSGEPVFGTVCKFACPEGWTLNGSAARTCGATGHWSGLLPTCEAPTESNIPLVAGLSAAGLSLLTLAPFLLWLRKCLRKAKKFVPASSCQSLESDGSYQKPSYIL

With `O=C(Nc1ccc2c(O)c(N=Nc3ccc(N=Nc4ccc(S(=O)(=O)O)cc4)cc3)c(S(=O)(=O)O)cc2c1)c1ccccc1`, the outcome was “inactive” in test [1]; “inactive” in [2]; “inactive” in test [3]; “inactive” in test [4]; “inactive” with CD38, CD38 (gene 952); “inactive” with CD40, CD40 (gene 958). Further, the outcome is “inactive” in the test with CD69, CD69 (gene 969); “inactive” in [5]; “inactive” in [6]; “inactive” in test [7].

For the compound `C1=CC2C3C=CC(C3)C2C1` (stereo not given), the outcome was “inactive” in [1]; “inactive” in test [2]; “inactive” in test [3]; “inactive” in test [4]; “inactive” with CD38, CD38 (gene 952); “inactive” in the test with CD40, CD40 (gene 958). Further, the outcome with CD69, CD69 (gene 969) is “inactive”; in [5], “inactive”; in [6] it was “inactive”; in [7], “inactive”.

Regarding `CC1(C)C2=CCCC(C)(C)[C@]23CC[C@H]1C3`, the outcome in test [1] was “inactive”; in test [2], “inactive”; in test [3], “inactive”; in test [4], “inactive”; in the test with CD38, CD38 (gene 952) it was “inactive”; with CD40, CD40 (gene 958), “inactive”. Also, the outcome in the test with CD69, CD69 (gene 969) is “inactive”; in [5], “inactive”; in test [6] it was “inactive”; in [7], “inactive”.

Regarding `O=CN1CCOCC1`, the outcome in test [1] was “inactive”; in test [2], “inactive”; in test [3] it was “inactive”; in [4], “inactive”; in the test with CD38, CD38 (gene 952), “inactive”; in the test with CD40, CD40 (gene 958), “inactive”. The outcome with CD69, CD69 (gene 969) was “inactive”; in test [5], “inactive”; in test [6], “inactive”; in [7] it was “inactive”.

As for `COc1ccc(OC)c(N=Nc2c(O)ccc3ccccc23)c1`, the AC50 was 20 µM (active) in [1]; 20 µM (active) in test [2]; 20 µM (active) in test [3]; 20 µM (active) in test [4]; 20 µM (active) with CD38, CD38 (gene 952); 3.97 µM (active) in the test with CD40, CD40 (gene 958). Besides, the outcome with CD69, CD69 (gene 969) was “inactive”; in test [5] it was “inactive”; in [6], “inactive”; in [7], “inactive”.

Regarding `CC(C)(N=C=O)c1cccc(C(C)(C)N=C=O)c1`, the outcome in [1] was “inactive”; in test [2], “inactive”; in test [3], “inactive”; in test [4] it was “inactive”; in the test with CD38, CD38 (gene 952), “inactive”; with CD40, CD40 (gene 958), “inactive”. The outcome with CD69, CD69 (gene 969) was “inactive”; in test [5] it was “inactive”; in test [6], “inactive”; in test [7], “inactive”.

Take `C=C(C)C(=O)OCCOCCOCCOC(=O)C(=C)C`: the outcome was “inactive” in [1]; “inactive” in test [2]; “inactive” in test [3]; “inactive” in [4]; “inactive” in the test with CD38, CD38 (gene 952); “inactive” with CD40, CD40 (gene 958). The outcome with CD69, CD69 (gene 969) was “inactive”; in [5] it was “inactive”; in [6], “inactive”; in [7], “inactive”.

On to `c1ccc(CCc2ccccc2)cc1`, for which the AC50 in test [1] was 31.2 µM (active); in [2] it was 31.1 µM (active); in test [4] it was 31.8 µM (active); with CD38, CD38 (gene 952) it was 30.2 µM (active); with CD40, CD40 (gene 958), 30.9 µM (active); with CD69, CD69 (gene 969) it was 30 µM (active). Also, the results for the AC50 in [5], in test [6] and in test [7] were 31.5 µM (active), 31.7 µM (active) and 34.1 µM (active), respectively. Besides, in [3], the outcome was inactive.

With `CCC(C)c1cc([N+](=O)[O-])cc([N+](=O)[O-])c1OC(=O)OC(C)C` (stereo not given), the AC50 was 14 µM (active) in test [1]; 16.2 µM (active) in [2]; 31.8 µM (active) in test [3]; 16.8 µM (active) in test [4]; 10.8 µM (active) in the test with CD38, CD38 (gene 952); 9.34 µM (active) with CD40, CD40 (gene 958). In addition, the concentration at half-maximal activity (AC50) with CD69, CD69 (gene 969) is 8.7 µM (active); in [5], 12.2 µM (active); in test [6] it was 12.2 µM (active); in [7], 9.7 µM (active).

As for `CC(C)(C)CC(C)(C)c1ccc(OCCOCC[N+](C)(C)Cc2ccccc2)cc1`, the concentration at half-maximal activity (AC50) in test [1] was 7.03 µM (active); in test [2], 9.04 µM (active); in [3] it was 8.89 µM (active); in test [4], 9.18 µM (active); with CD38, CD38 (gene 952), 5 µM (active); with CD40, CD40 (gene 958) it was 5 µM (active). For the same compound, the concentration at half-maximal activity (AC50) with CD69, CD69 (gene 969) is 3.28 µM (active); in [5], 5 µM (active); in test [6] it was 3.59 µM (active); in [7], 6.44 µM (active).

(Values after PubChem BioAssay (EPA / NIEHS).)
